{"source": "ChEMBL document CHEMBL4513216", "about": "“Probing the Open Global Health Chemical Diversity Library for Multistage-Active Starting Points for Next-Generation Antimalarials” (ACS Infect Dis, 2020)", "note": "About 8,600 (12%) of roughly 69,000 compounds showed an effect of 50% or more. The sample as a whole holds a higher share of strong results than the screen did.", "data": [{"system": "Plasmodium berghei", "assay": "Screen against P. berghei liver stage (PbLuc), transformed with Luciferase, at 10uM", "format": "functional, HepG2", "conditions": "tested at 10 uM", "units": {"INHIBITION": "%"}, "values": [{"smiles": "CNC(=O)Cc1noc(Cc2ccc3c(c2)CCCC3)n1", "INHIBITION": 15.9}, {"smiles": "N#Cc1ccc(CN2CCN(c3ccncc3Cl)CC2=O)cc1", "INHIBITION": 24.5}, {"smiles": "CCNC(=O)C1CCCN(c2ccc3ccc(F)cc3n2)C1", "note": "(centres undefined)", "INHIBITION": 20.8}, {"smiles": "Cc1ccc(C(=O)N2CCc3c(COCC4CC4)cncc3C2)o1", "INHIBITION": 88.2}, {"smiles": "CC(C)c1ncc2c(n1)CN(Cc1noc(-c3ccccc3)n1)CC2", "INHIBITION": 45.7}, {"smiles": "COc1ccc(C(=O)N2C[C@@H](CN3CCCC3)[C@@H](CO)C2)c(C)c1", "INHIBITION": 34.9}, {"smiles": "CCN1CC(C(=O)N2CCN(c3cnn(C)c(=O)c3)CC2)CCC1=O", "note": "(centres undefined)", "INHIBITION": -22}, {"smiles": "Cc1noc(C)c1C(=O)NCC(c1cccc(F)c1)N(C)C", "note": "(centres undefined)", "INHIBITION": -20.19}, {"smiles": "CNS(=O)(=O)c1ccc(CNC(=O)c2cccc(C)n2)cc1", "INHIBITION": 37.4}, {"smiles": "COCCOCC1(CNC(=O)c2ccc(OC)cc2)C[C@@H](O)[C@@H](O)C1", "note": "(some centres undefined)", "INHIBITION": 50.6}, {"smiles": "CCC(CN1CCCC1)NC(=O)Cc1c(C)[nH]c2cc(C)cc(C)c12", "note": "(centres undefined)", "INHIBITION": 6.32}, {"smiles": "CCN(CC)Cc1ccc(C(=O)NC2CCc3cc(Br)ccc32)o1", "note": "(centres undefined)", "INHIBITION": 36.7}, {"smiles": "COc1ccc2cccc(CC(=O)NCCCc3n[nH]c(C)n3)c2c1", "INHIBITION": -6.97}, {"smiles": "O=S(=O)(C1CC1)N1CCc2onc(COc3ccccn3)c2C1", "INHIBITION": 61.5}, {"smiles": "Cc1nc(NC(=O)c2c3c(nn2C2CCS(=O)(=O)C2)CCC3)sc1C", "note": "(centres undefined)", "INHIBITION": -14.9}, {"smiles": "COc1ccccc1OCCN(C)Cc1c(C2CC2)[nH]c2ncccc12", "INHIBITION": 10.7}, {"smiles": "NCCCC(=O)N1CCC2(CC1)CN(C(=O)c1ccc(Cl)cc1)CCO2", "INHIBITION": 4.35}, {"smiles": "O=C(CCn1cc(Cl)cn1)N1CCC2(CC1)[C@H](O)C[C@@H]2OCCO", "INHIBITION": 75.7}, {"smiles": "Cn1cnc2c1CCN(Cc1nc(Cc3ccccc3)no1)C2", "INHIBITION": 52.7}, {"smiles": "COCCNC(=O)C1CN(Cc2cccnc2)Cc2ccnn2C1", "note": "(centres undefined)", "INHIBITION": 35.7}, {"smiles": "c1ccc2sc(CN3CCOC(Cn4cccn4)C3)nc2c1", "note": "(centres undefined)", "INHIBITION": 72.4}, {"smiles": "CN(C)C(=O)N1CCN(Cc2cnn(C)c2)CC2(CNC(=O)C2)C1", "note": "(centres undefined)", "INHIBITION": 17.6}, {"smiles": "c1cnnc(N2CCCC(NCc3nc(-c4cccs4)no3)C2)c1", "note": "(centres undefined)", "INHIBITION": 60.3}, {"smiles": "COc1ccc(N2CCN(C(=O)COc3c(C)occc3=O)CC2)cc1", "INHIBITION": -1.99}, {"smiles": "Cc1cc(C)n(-c2ccccc2NC(=O)NCCS(=O)(=O)CC(C)C)n1", "INHIBITION": 32.5}, {"smiles": "Cc1noc(NC(=O)c2ccc(C)c(F)c2)n1", "INHIBITION": 59}, {"smiles": "OCC1(CNC2CCc3cc4c(cc32)OCCO4)CC1", "note": "(centres undefined)", "INHIBITION": -122}, {"smiles": "CC(C)CC(=O)N1CCN(Cc2csc(-c3ncccn3)n2)CC1", "INHIBITION": 10.6}, {"smiles": "CC(CO)NC(=O)c1ccc(NCc2cc(C#N)ccc2F)cc1", "note": "(centres undefined)", "INHIBITION": 26.8}, {"smiles": "Cc1nc(C)n(CCCNC(=O)C(C)n2ccnc2C(C)C)n1", "note": "(centres undefined)", "INHIBITION": -129}, {"smiles": "O=C(c1ccccn1)N1CCn2cnc(COCC3CC3)c2C1", "INHIBITION": 19.7}, {"smiles": "Cc1cnc(NC(C)Cc2cnccn2)nc1N(C)C", "note": "(centres undefined)", "INHIBITION": 0.705}, {"smiles": "Cc1nc(N2CCCC(N3CCCC3)C2)c2cnn(C)c2n1", "note": "(centres undefined)", "INHIBITION": 55.1}, {"smiles": "CC[C@H]1NCCC[C@]12CCC(=O)N2Cc1ccncc1", "INHIBITION": 17.4}, {"smiles": "Cc1nnc(SCCCNC(=O)Cc2ccc3c(c2)OCO3)s1", "INHIBITION": 40.9}, {"smiles": "O=S(=O)(NCc1ccccc1)N1CCCN(c2ccncc2)CC1", "INHIBITION": 71.3}, {"smiles": "O=C(NCCC(=O)N1CCCc2ccccc21)c1c(O)cc(F)cc1F", "INHIBITION": 73.9}, {"smiles": "c1ccc(CN2CCC3(CC2)CC(Oc2cccnc2)C3)nc1", "INHIBITION": 31.2}, {"smiles": "CC(C1CC1)N(C)Cc1nnc(-c2ccco2)o1", "note": "(centres undefined)", "INHIBITION": 21.5}, {"smiles": "COc1cc(-c2nc3c([nH]2)CCCNC3=O)ccc1O", "INHIBITION": -53}, {"smiles": "Clc1ccc(CN(CCN2CCOCC2)Cc2cccnc2)cc1Cl", "INHIBITION": 8.12}, {"smiles": "CC(=O)Nc1ccc(CNCC(O)c2ccccc2)cc1", "note": "(centres undefined)", "INHIBITION": 39.7}, {"smiles": "Cc1cc(N2CCOC(C)(C(=O)N(C)C)C2)ncn1", "note": "(centres undefined)", "INHIBITION": 37.8}, {"smiles": "O=C(NCCNc1ncccn1)C1CCCC1", "INHIBITION": 26.4}, {"smiles": "O=C(CCn1ccnc1)N1CC[C@H](Oc2cccc(F)c2)[C@@H](O)CC1", "INHIBITION": 7.3}, {"smiles": "CC(NC(=O)CCn1c(=O)oc2ccccc21)c1ccccn1", "note": "(centres undefined)", "INHIBITION": 8.65}, {"smiles": "CN(Cc1ccco1)C[C@H]1OC[C@@H]2CCN(Cc3ccncc3)C[C@@H]21", "INHIBITION": -46.8}, {"smiles": "O=C(NCc1ccccc1CN1CCC(O)CC1)Nc1ccccn1", "INHIBITION": 52}, {"smiles": "Cc1ccc(-c2cc(CNC(=O)N3CCC(N(C)C)CC3)on2)cc1", "INHIBITION": 17.4}, {"smiles": "COc1cc(C2(C(=O)N3CCN(CC(C)O)CC3)CC2)ccc1C", "note": "(centres undefined)", "INHIBITION": -17.8}, {"smiles": "CCOCc1nc(N2CCOCC2)sc1C(=O)NCCCc1ccco1", "INHIBITION": 24.5}, {"smiles": "CCC1=NC(SCC(=O)c2ccc(OC)cc2)c2cc(CC)sc2N1", "note": "(centres undefined)", "INHIBITION": 36.6}, {"smiles": "CC1=NOC2(CCN(Cc3c[nH]c4ccccc34)CC2)C1", "INHIBITION": 43.3}, {"smiles": "COCC(=O)NCc1cc(=O)n2c(n1)CN(Cc1cccs1)CCC2", "INHIBITION": 25.8}, {"smiles": "O=C(COc1ccc2c(c1)OCO2)NCc1ccco1", "INHIBITION": 31.135}, {"smiles": "CCc1nccn1C1CCCN(C(=O)c2cncn2-c2ccccc2)C1", "note": "(centres undefined)", "INHIBITION": 32.45}, {"smiles": "O=C1CO[C@@H]2CN(S(=O)(=O)c3ccccc3F)C[C@H]2N1", "INHIBITION": 44.4}, {"smiles": "CC(=O)N1CCC(NC(=O)CN2CCCc3c(C)ccc(F)c32)CC1", "INHIBITION": -7.13}, {"smiles": "Cc1ccccc1CN1CC[C@H](c2nnc(-c3cncn3C)o2)C1", "INHIBITION": 5.96}, {"smiles": "CC(C)Nc1nc(-c2ccccc2)nc2c1CCN(C(=O)C1CC1)CC2", "INHIBITION": 73.8}, {"smiles": "COCC1CN(C(=O)Cc2ccccn2)Cc2cn(CC3CC3)nc21", "note": "(centres undefined)", "INHIBITION": -26}, {"smiles": "Cc1cc(NC(=O)c2ccc(F)cc2F)n(C)n1", "INHIBITION": 29.3}, {"smiles": "Cc1cc(CNC2(c3ccccc3F)CC2)no1", "INHIBITION": -4.73}, {"smiles": "Cc1nc2[nH]cnc(Nc3cnn(C)c3)c-2n1", "INHIBITION": -10.6}, {"smiles": "CCN(CC)CC(=O)N1CCN(CCc2ccncc2)CC1", "INHIBITION": 52.6}, {"smiles": "Cc1ccc(CN(CCCN(C)C)Cc2cnc(C)n2C)o1", "INHIBITION": 9.93}, {"smiles": "NC(CC1CCCC1)c1ccc(Oc2ccccc2)cc1", "note": "(centres undefined)", "INHIBITION": 80.1}, {"smiles": "N#Cc1ccc(CN2C(=O)c3ccccc3CS2(=O)=O)cc1", "INHIBITION": -9.35}, {"smiles": "Cc1cc(F)cc(NC(=O)N(C)CC(C)(CO)CO)c1", "INHIBITION": -31.38}, {"smiles": "Cc1cc(N2CCC(NC(=O)CCc3ccco3)CC2)nc(C)n1", "INHIBITION": 38.7}, {"smiles": "CC(C)(C)c1ncc(C(=O)NCCNC(=O)Cc2ccccc2)s1", "INHIBITION": 45.7}, {"smiles": "COc1cccc(-c2ccnc(C3CCNCC3)c2)c1", "INHIBITION": -23.8}, {"smiles": "Cc1ccc(N2CCCC(NCc3cccc4c3OCO4)C2)nn1", "note": "(centres undefined)", "INHIBITION": 16.8}, {"smiles": "CS(=O)(=O)N1CCC2(CC1)CC(NCc1ccco1)c1ccccc12", "note": "(centres undefined)", "INHIBITION": 66.6}]}]}
